Assay outcomes as filed in PubChem BioAssay.
SMARCA2 activ – activators of SMARCA2 function | hit rate 1% among 370,000 | MG213 cells, MMTV-luciferase reporter, dexamethasone, overnight | AID 652017 | activation, % at 9.1 µM; in the data active = activation above about 7.8%
ssDAF12 agonist – activators of S. stercoralis DAF-12 nuclear receptor; hit rate 1% among 370,000; HEK293 ssDAF-12/GRIP1 lit1-tk-luc reporter, luminescence; % of 3 µM dafachronic acid response; activation, % at 6.8 µM;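 active = activation above the mean over all tested compounds plus 3 SD, cut at about 0.9% in these data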
hgDAF12 agonist – hgDAF-12 agonism, primary luciferase screen; activation, % at 6.8 µM; hit rate 1.8% among 370,000; AID 687014; HEK293 GAL4-hgDAF12 UAS-luciferase reporter, agonist luminescence; normalized to butyrate control;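 active = activation above a cutoff set at the mean of all screened compounds plus 3 SD, cut at about 10% in these data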
DAX1 inh-1 – inhibits human nuclear receptor DAX1; P51843; HEK293 Gal4-DAX1 luciferase reporter, luminescence; inhibition, % at 6.75 µM; hit rate 0.99% among 340,000; AID 504766;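 active = inhibition above the mean over all tested compounds plus 3 SD, cut at about 4.2% in these data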;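 note: inhibition shows as a rise in luminescence from relieved DAX1 repression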
hcDAF-12 act – activates DAF-12 receptor from parasite H. contortus | hit rate 1.4% among 370,000 | AID 652067 | activation, % at 6.8 µM | HEK293 hcDAF-12 lit1-tk-luc reporter, luminescence; 0% DMSO, 100% Δ7-dafachronic acid;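 active = activation above the mean of all tested compounds plus 3 SD, cut at about 5.5% in these data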
DAX1 inh-2 – blocks DAX1 repression of SF-1 activated StAR promoter; HEK293T StAR-luciferase reporter, SF-1/DAX-1 repression relief; inhibition, % at 6.8 µM; hit rate 1.1% among 370,000; AID 652010;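 active = inhibition above the mean over all tested compounds plus 3 SD, cut at about 3.6% in these data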;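 note: higher inhibition means more luminescence from relief of DAX-1 repression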
LXRb hcDAF ctr – activates human LXR-beta, counter-screen for hcDAF-12 agonists. shares compounds with hcDAF-12 act. HEK293 Gal4-LXR tk-luc reporter, luminescence, 24 h; normalized: DMSO 0%, positive control 100%. activation, % at 6.8 µM. 3,400 tested, under 10 active. AID 743027;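 active = mean percent activation of the reporter above a cutoff set as the average over tested compounds plus their standard deviation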
Target sequence (P55055 whole entry, looked up, the tested form may be a part): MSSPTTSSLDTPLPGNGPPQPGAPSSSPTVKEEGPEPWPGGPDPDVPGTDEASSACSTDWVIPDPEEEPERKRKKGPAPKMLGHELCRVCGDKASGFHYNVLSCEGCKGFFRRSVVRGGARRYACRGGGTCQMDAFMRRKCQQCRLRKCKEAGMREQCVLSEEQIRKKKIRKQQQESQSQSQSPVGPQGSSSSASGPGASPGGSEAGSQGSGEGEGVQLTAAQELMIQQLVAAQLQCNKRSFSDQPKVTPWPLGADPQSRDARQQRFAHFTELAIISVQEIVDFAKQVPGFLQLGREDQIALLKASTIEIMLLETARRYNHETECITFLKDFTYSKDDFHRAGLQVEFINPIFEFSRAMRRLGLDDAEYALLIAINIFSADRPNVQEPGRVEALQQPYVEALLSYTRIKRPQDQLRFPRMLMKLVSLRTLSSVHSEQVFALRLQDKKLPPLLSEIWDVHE
hcDAF12 conf – hcDAF-12 agonism, confirmation assay | shares compounds with hcDAF-12 act | hit rate 61% among 3,400 | HEK293 hcDAF-12 lit1-tk-luc reporter, luminescence; % of Δ7-dafachronic acid response | activation, % at 6.8 µM;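 active = mean activation across triplicate tests above the threshold derived from the earlier primary screen, cut at about 5.5% in these data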
Hits are given with their value; - = inactive; . = not tested or not shown. Most compounds without a hit are left out; they make up all but 4.8% or so of the library.

SMILES	SMARCA2 activ	ssDAF12 agonist	hgDAF12 agonist	DAX1 inh-1	hcDAF-12 act	DAX1 inh-2	LXRb hcDAF ctr	hcDAF12 conf
N#Cc1ccc(Cl)cc1NC(=O)COC(=O)[C@H](CCC(N)=O)NC(=O)c1ccc(F)cc1	-	-	-	-	9.4	-	-	-
CCCOc1ccc(OCCSc2ncccn2)cc1	-	-	-	-	6.8	-	-	-
O=S(=O)(c1cccs1)N1CN(Cc2ccc(Cl)cc2)c2nc3ccccc3nc21	-	-	-	-	-	-	.	.
O=c1c2cc(Cl)ccc2nc(-c2ccccc2)n1O	-	-	-	-	-	-	.	.
Cc1ccc(S(=O)(=O)N2C[C@H]3C(=O)C[C@@H](c4ccccc4)N(S(=O)(=O)c4ccccc4C)[C@H]3C[C@H]2c2ccccc2)cc1	-	-	-	.	-	-	.	.
CN(C)C(=O)c1ccc(Cc2cn(C)c3ccccc23)nc1	-	-	-	.	-	-	.	.
COc1ccc(/C=C/c2nc(-c3ccccc3O)n(-c3ccccc3)n2)cc1	-	-	-	-	-	-	.	.
Cc1ccc(C)c(NCC(=O)c2ccc(Cl)cc2)c1	-	-	12	-	7.1	-	-	-
CCOC(=O)Cc1nc(N2CCCN(C(C)=O)CC2)c2c(C)c(C(=O)OCC)sc2n1	-	-	-	.	6.9	-	-	-
COc1ccc(-c2nc3n(c2C)Cc2ccccc2-3)cc1	-	2.2	12	-	9.9	-	-	7.5
CCOC(=O)c1cnc(-c2ccccc2)nc1N(C)C	-	-	10.7	-	11.1	-	-	9.4
CCCN(C(=O)CCc1ccc(OC)cc1)c1c(N)n(Cc2ccccc2)c(=O)[nH]c1=O	-	-	-	-	-	-	.	.
COCCOC1CCN(C(=O)C2CCC(=O)N(CCc3ccccc3)C2)CC1 (stereo not given)	-	-	-	-	-	-	.	.
FC(F)(F)c1ccccc1NC(=S)OCCN1CCCC12CCC(c1ccccc1)CC2 (stereo not given)	.	-	-	.	-	.	.	.
CCc1ccc2c(c1)C(=O)c1ccccc1C2=O	-	2.5	11.1	-	8.0	-	-	9.8
Cc1c(NC(=O)/C(C#N)=C/c2ccccc2)c(=O)n(-c2ccccc2)n1C	-	-	-	-	-	-	.	.
O=C(O)c1ccc(COc2ccccc2Cl)cc1	-	-	-	-	-	-	.	.
NC1=NC2(CS1)CSC(N)=N2	-	-	-	.	-	-	.	.
Cc1cccc(NC(=O)COC(=O)c2nn(C)c(=O)c3ccccc23)c1C	-	-	-	-	-	-	.	.
Cc1cc(C)nc(NC(=S)Nc2cccc(F)c2)c1	-	-	-	-	-	-	.	.
COc1ccc(NC(=O)Nc2nnc(-c3ccco3)s2)cc1	-	1.2	12	-	8.3	-	-	9.0
COc1cc(C(=O)N2CCC(N3CCN(C)CC3)CC2)ccc1Nc1ncc2c(n1)N(C)c1ccccc1C(=O)N2C	-	-	-	.	6.8	3.7	-	6.4
O=C(NNC(=O)C1CC=CCC1)c1ccccc1Br (stereo not given)	-	-	-	-	-	-	.	.
CCO/C(C)=N/n1c2nc3ccccc3nc2c2c(=O)n(Cc3ccccc3Cl)c(C)nc21	-	-	-	-	-	-	.	.
CCOC(=O)c1[nH]c2ccccc2c1NC(=S)Nc1ccccc1C	-	1.1	-	-	10	-	-	6.6
SMILES	SMARCA2 activ	ssDAF12 agonist	hgDAF12 agonist	DAX1 inh-1	hcDAF-12 act	DAX1 inh-2	LXRb hcDAF ctr	hcDAF12 conf
O=C(Cc1cccs1)Nc1cccc(-c2nc3cc4ccccc4cc3[nH]2)c1	-	-	13	-	9.4	-	-	-
O=C(COc1ncnc2sccc12)Nc1ccc(F)cc1F	-	-	-	-	-	-	.	.
Cc1nc2sc(C(=O)Nc3ccccc3)c(N)c2c(C)c1[N+](=O)[O-]	-	1.6	-	6.9	8.1	4.0	-	9.4
Cc1csc(NC(=O)c2cc3c(s2)CCCC3)n1	-	-	12	-	11	-	-	7.0
CC(=O)/C(=N\Nc1ccccc1)Sc1nncn1C	-	-	-	-	8.4	-	-	-
Cc1cc(Cl)ccc1OCC(=O)NCCOC(=O)Nc1sc(=S)n(C)c1C	-	-	-	-	6.9	-	-	-
Cc1cc(C)c2c(CN(Cc3ccccc3)Cc3ccccc3)cc(=O)oc2c1	-	-	-	.	-	-	.	.
C[C@@H]1/C=C/CC(=O)N[C@H](c2ccc3ccccc3c2)[C@H](C)/C=C/CC(=O)N[C@@H]1c1ccc2ccccc2c1	-	-	-	.	8.7	-	-	-
Cc1ccc(-n2nc3ccc(N)cc3n2)cc1	-	0.9	-	-	13	3.7	-	6.7
CCC(=O)Nc1ccc(NC(=O)c2ccccc2)nc1	-	1.0	11	-	7.0	4.1	-	-
CCN(CC(=O)Nc1ccc(NC(C)=O)cc1)C(=O)c1cccc(N2C(=O)c3ccccc3C2=O)c1	-	-	-	-	-	-	.	.
Oc1ccccc1-c1cc(-c2ccccc2)n[nH]1	-	4.5	19.0	5.9	19.3	3.7	-	20.8
Cc1ccc(NC(=O)Nc2cccc(C)n2)cc1	-	1.4	-	-	14	-	-	12
O=c1n(Cc2ccccc2)c(O)c2n1Cc1ccccc1N=C2c1ccc(C(F)(F)F)cc1	-	-	-	.	-	-	.	.
CCOc1ccc(-n2nc3cc(C)c(N)cc3n2)cc1	-	1.8	12	-	7.5	-	-	8.8
COCC1CCCCN1C(=O)c1ccc(OC2CCN(Cc3ccccn3)CC2)cc1 (stereo not given)	-	-	-	-	-	-	.	.
Cc1cc(NC(=O)C2Oc3ccccc3OC2C)no1 (stereo not given)	-	-	-	-	7.0	-	-	-
CCOC(=O)CC(NC(=O)C1c2ccccc2Oc2ccccc21)c1ccccc1Cl (stereo not given)	-	-	-	-	-	-	.	.
CC(=O)N1CCN(C(=O)CNC(=O)c2ccc(Br)o2)CC1	-	-	-	-	-	-	.	.
C/C(=N\Nc1ccccc1[N+](=O)[O-])c1ccccc1O	-	-	-	4.4	6.9	-	-	14
Cc1c(N=C2NN=C(c3c[nH]c4ccccc34)CS2)c(=O)n(-c2ccccc2)n1C	-	-	-	-	7.0	-	-	-
CSc1nc(-c2ccc(C)cc2)nc(N)c1C#N	-	2.2	-	-	8.5	-	-	7.8
COCCNC(=S)NNc1ccccc1[N+](=O)[O-]	-	-	-	-	8.7	-	-	-
